Data on 37 compounds can be found in PubChem BioAssay AID504710 (Sanford-Burnham Center for Chemical Genomics, 2011).

Where “and” joins values, the source holds several entries; their conditions need not be identical. Equal entries are not always repeated. Unmarked numbers belong to inactive results. Calls of active or inactive are those of the source.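 How the source made its calls: active means inhibition reaching about 16% in any single replicate (limit read from the data); inactive means the rest.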

In the experiment the target is Hexokinase HKDC1 (Homo sapiens) (UniProt Q2TB90). Description: HKDC1 hexokinase inhibitors, confirmation, biochemical, single concentration (AID 504710). Particulars: recombinant HKDC1, G6PDH/diaphorase/resazurin fluorescence; at 20 µM; stronger effect = higher value. A general note: Resazurin is reduced to fluorescent resorufin, in cell work by metabolically active cells.
Chain of Hexokinase HKDC1 (Homo sapiens) (Q2TB90 whole entry, looked up): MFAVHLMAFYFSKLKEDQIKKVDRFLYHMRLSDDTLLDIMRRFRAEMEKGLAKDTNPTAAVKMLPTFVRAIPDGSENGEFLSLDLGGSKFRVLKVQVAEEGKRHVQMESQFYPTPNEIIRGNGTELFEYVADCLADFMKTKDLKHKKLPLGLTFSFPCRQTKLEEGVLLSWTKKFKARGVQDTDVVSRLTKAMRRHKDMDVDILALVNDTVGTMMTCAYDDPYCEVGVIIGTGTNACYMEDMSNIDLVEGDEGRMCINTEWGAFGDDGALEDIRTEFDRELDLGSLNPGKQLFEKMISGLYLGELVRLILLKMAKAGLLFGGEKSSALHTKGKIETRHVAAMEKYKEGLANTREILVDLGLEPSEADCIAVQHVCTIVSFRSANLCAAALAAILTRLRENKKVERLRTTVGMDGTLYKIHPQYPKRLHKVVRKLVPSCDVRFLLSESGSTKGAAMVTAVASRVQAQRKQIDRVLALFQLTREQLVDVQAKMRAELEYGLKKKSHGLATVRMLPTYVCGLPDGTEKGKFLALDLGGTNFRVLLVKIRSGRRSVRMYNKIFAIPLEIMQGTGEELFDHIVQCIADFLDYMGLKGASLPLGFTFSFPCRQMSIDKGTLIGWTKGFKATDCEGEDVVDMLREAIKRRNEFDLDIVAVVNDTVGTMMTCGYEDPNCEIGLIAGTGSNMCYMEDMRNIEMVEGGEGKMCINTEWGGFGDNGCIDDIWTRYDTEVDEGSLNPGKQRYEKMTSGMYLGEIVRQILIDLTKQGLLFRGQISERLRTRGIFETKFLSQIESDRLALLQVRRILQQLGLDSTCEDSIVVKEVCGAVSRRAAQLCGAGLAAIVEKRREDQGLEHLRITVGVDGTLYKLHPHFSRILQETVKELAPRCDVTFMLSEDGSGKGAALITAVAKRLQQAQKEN
As a reminder, the inhibition is the drop in the measured response relative to a control, in per cent. For the compound `C=CCn1nc([N+](=O)[O-])nc1Sc1cccc2cccnc12`, the inhibition was -52.4%. As for `Cc1nc(COC(=O)c2cc(O)c3ccccc3c2O)cs1`, the inhibition was 39.5% (active). Turning to `CC(C)c1ccc(S(=O)(=O)/N=C2/C=C(Sc3ncn[nH]3)C(=O)c3ccccc32)cc1`, the inhibition was 60.8% (active). In the case of `O=C1C(Nc2ccccc2)=C/C(=N/S(=O)(=O)c2cccs2)c2ccccc21`, the inhibition was 65% (active).

Take `CC(C)(C)c1c(Cl)c(O)c(-c2ccccc2)c(=O)n1-c1ccccc1`: the inhibition was 40.9% (active). For `CC(C)c1nc2oc3c(=O)[nH]cnc3c2c2c1COC(C)(C)C2` the value was 48.4% (active). For `COc1ccc2cc(CCNC(=O)c3ccc(S(=O)(=O)N4CCCC4)cc3)c(=O)[nH]c2c1` the value was 59.8% (active); for `CC(C)c1nc2oc3c(NCCO)ncnc3c2c2c1COC(C)(C)C2`, 66.2% (active). As to `CCOC(=O)c1c(NC(=O)CSc2nnnn2-c2ccc(OC)cc2)sc(C)c1C`, the inhibition is -42.3%.

As to `NC1=CC(=O)C(=O)c2ccccc21`, the inhibition was 48.7% (active).

Turning to `Cc1oc2c(c1C(=O)c1ccccc1)C(=O)C(=O)c1ccccc1-2`, the inhibition is 51.8% (active). With `COc1ccc(NC(=O)Cc2c[nH]c3ccccc23)cc1S(=O)(=O)N1CCCCC1`, the inhibition was -35.1%. For `CC[n+]1c(/C=C2\Sc3ccccc3N2C)ccc2cccc(C)c21` the value was -37.8%; for `CC(=O)N1CCN(C2c3cccc4cccc(c34)C2NS(=O)(=O)c2ccccc2)CC1` (configuration not stated), -45.3%.

In the case of `CCc1ccc2c(c1)C(NC(C)=O)C(=O)N2CCN1CCOCC1` (configuration not stated), the inhibition is 57.2% (active). With `CCOC(=O)c1c(C)[nH]c(C2=NNC(=Nc3ccccc3)SC2)c1C`, the inhibition is -141%. As for `CC(=NNC(=S)Nc1cccc(Cl)c1)c1ccccn1`, the inhibition is -63.5%.

As to `CC(=O)NC1C(=O)N(CCN2CCOCC2)c2ccc(F)cc21` (configuration not stated), the inhibition was 61.1% (active). For `O=C(NC1=CC(=O)c2ccccc2C1=O)c1ccccc1`, the inhibition was 69.9% (active). For `COc1cc(N=c2ssnc2Cl)c(OC)cc1Cl`, the inhibition is -58.8% and -56.9%.

As to `O=NNc1nc2ccccc2n1Cc1ccccc1`, the inhibition was -44.2%. For `CCOC(=O)Cn1c2ccc(F)cc2c2nc(C)sc21` the value was -36.6%; for `Cc1ccc(N=c2ssnc2Cl)cc1`, -43.7%; for `COc1ccc(C(=O)c2coc3c2C(=O)C(=O)c2ccccc2-3)cc1`, 44.8% (active). In the case of `O=C(CSc1nnc(CCCN2C(=O)c3cccc4cccc(c34)C2=O)n1-c1ccccc1)N1CCCCC1`, the inhibition was 48.3% (active). The result for `COC(=O)c1ccccc1NC1=C/C(=N\S(=O)(=O)c2ccc(C(=O)O)cc2)c2ccccc2C1=O` reads 86% (active).

On to `O=C1c2ccccc2-c2onc3ccc(Oc4ccccc4)c1c23`, for which the inhibition was 28.2% (active).

`O=Cc1[nH]c2ccccc2c1N(C(=O)CCl)c1ccccc1`: the inhibition is 34% (active). Take `CCCCNC(=O)c1sc(=S)n2c1[nH]c(=O)c1ccccc12`: the inhibition was 56.5% (active). The result for `NC1=C(Cl)C(=O)c2ccc(S(N)(=O)=O)cc2C1=O` reads -42.9%; that for `Cc1ccc(C2=NNC(=Nc3ccc(F)cc3)SC2)cc1`, -80%; that for `O=C(CSc1nnc(CCCN2C(=O)c3cccc4cccc(c34)C2=O)n1-c1ccccc1)N1CCN(CCO)CC1`, 47.6% (active). `CC(=NNC(=S)N1CC2CCC(CC2)C1)c1ccncn1`: the inhibition is -61.4%.

As for `COCc1cc(C2C(C(=O)c3ccco3)=C(O)C(=O)N2CCOCCO)ccc1O` (configuration not stated), the inhibition is -40.1%. The result for `Cc1ccc(N=C2C(=S)N(c3ccc(C)cc3)C(=N)N2/N=C/c2ccc(Cl)cc2)cc1` reads -45.3%. For `O=C(CSc1n[nH]c(-c2cccnc2)n1)Nc1ccnc2ccccc12` the value was 46% (active). For `CCC(C)C(N)C1=NC(C(=O)N[C@@H](CC(C)C)C(=O)N[C@H](CCC(=O)[O-])C(=O)N[C@H](C(=O)N[C@H]2CCCCNC(=O)[C@H](CC(N)=O)NC(=O)[C@@H](CC(=O)[O-])NC(=O)[C@H](Cc3cnc[nH]3)NC(=O)[C@@H](Cc3ccccc3)NC(=O)[C@H]([C@@H](C)CC)NC(=O)[C@@H](CCCN)NC2=O)[C@@H](C)CC)CS1.[Zn+2]` (some centres not stated) the value was 74.9% (active).
